# In PubChem BioAssay:
# Activity calls are given as the source filed them. Unless noted, how the calls were made is not given here.
# Key:
# [1] = test system: XIP peptide (Xip251-270) binding; assay: small-molecule binders of XIP peptide, primary screen, biochemical, small-molecule microarray, fluorescence 635/667 nm, 0.1 µg/mL protein (AID 1182); settings: fluorescent protein binding, 635 nm, higher = more signal, called active from +8 up or from −8 down
# XIP peptide (Xip251-270) = assay: small-molecule binders of XIP peptide, primary screen, biochemical, small-molecule microarray, fluorescence 635/667 nm, 0.5 µg/mL protein (AID 1183); settings: small-molecule microarray binding, fluorescence 635 nm; higher = more signal
# [2] = Plasmodium falciparum growth inhibition, primary screen, strain 3D7, DAPI fluorescence, 100 nL (AID 1184);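 further: parasites grown inside human red blood cells in medium with human serum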; settings: P. falciparum 3D7 growth, 3 d, higher = more signal
# [3] = target: Homeobox protein Hox-A13 (Mus musculus) (UniProt Q62424); assay: inhibitors of HoxA13-DNA binding, primary screen, biochemical, fluorescence polarization, labeled oligonucleotide (AID 1185); settings: 15 min, higher = more signal, called active from +8 up or from −8 down
# Homeobox protein Hox-A13 (Mus musculus), sequence (Q62424 whole entry, looked up): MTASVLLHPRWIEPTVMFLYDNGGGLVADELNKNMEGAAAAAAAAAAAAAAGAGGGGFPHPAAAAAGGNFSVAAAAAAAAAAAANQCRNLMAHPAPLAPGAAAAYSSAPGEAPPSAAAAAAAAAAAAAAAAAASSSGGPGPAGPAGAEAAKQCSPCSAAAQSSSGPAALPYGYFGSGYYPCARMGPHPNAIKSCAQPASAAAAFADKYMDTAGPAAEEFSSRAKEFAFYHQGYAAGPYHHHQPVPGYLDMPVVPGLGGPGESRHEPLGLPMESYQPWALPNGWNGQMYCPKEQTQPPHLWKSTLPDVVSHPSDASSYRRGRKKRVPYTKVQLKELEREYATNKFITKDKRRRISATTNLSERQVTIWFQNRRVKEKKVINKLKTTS
# [4] = inhibitors of hydroxyurea-induced Chk1 phosphorylation, primary screen, imaging, HeLa, phospho-Chk1 antibody, percent positive cells (AID 1186); settings: hydroxyurea-induced phospho-Chk1 immunofluorescence imaging, higher = more signal
# [5] = inhibitors of hydroxyurea-induced Chk1 phosphorylation, primary screen, imaging, HeLa, phospho-Chk1 nuclear intensity (AID 1187); settings: hydroxyurea-induced phospho-Chk1 immunofluorescence imaging, higher = more signal
Compound,composite z-score [1],composite z-score (XIP peptide (Xip251-270)),z-score [2],z-score [3],z-score [4],z-score [5]
COC(=O)c1ccc(OC)c(/C=C\CC(CCc2ccccc2)OC(C)=O)c1 (stereo not drawn),-0.521 (inactive),-0.187,0.522,-1.15 (inactive),0.177 (inactive),0.453 (inactive)
[N-]=[N+]=NCc1ccccc1C[C@@]1(C(=O)NCCN2CCOCC2)N=C(c2ccc(OCCCO)cc2)O[C@@H]1c1ccccc1CN=[N+]=[N-],0.607 (inactive),0.743,-2.22,-11.2 (active),0.243 (inactive),0.693 (inactive)
CC(C)(C)OC(=O)CC[C@]1(C(=O)N2CCCCC2)N=C(c2ccc(OCCCO)cc2)O[C@H]1c1ccccc1CN=[N+]=[N-],1.25 (inactive),0.855,-2.26,-2.91 (inactive),-0.692 (inactive),-0.917 (inactive)
C#CCNS(=O)(=O)N(C)C,0.153 (inactive),0.0198,-0.265,-0.146 (inactive),-0.271 (inactive),0.0602 (inactive)
CN(C)CCCCCCNC(=O)[C@@H]1C[C@@H]2C(=O)NCC(=O)N2[C@@H]1c1ccc(O)cc1,1.82 (inactive),0.935,-0.107,-1.63 (inactive),-0.425 (inactive),-0.297 (inactive)
COc1ccc(C(=O)Nc2ccc(CN3C(=O)[C@]4(O[C@H](CCn5cc([C@H](O)c6ccccc6)nn5)[C@@H]([Si](C)(C)c5ccc(OC)cc5)[C@@H]4C)c4ccccc43)cc2)cc1,-0.211 (inactive),-0.0268,-2.7,0.564 (inactive),0.107 (inactive),0.168 (inactive)
C[C@H]1ON(c2ccccc2)[C@@H](c2ccccc2)[C@@H]1C(=O)N1C(=O)OC[C@@H]1c1ccccc1,-0.222 (inactive),0.195,-0.968,-2.12 (inactive),-0.134 (inactive),-0.154 (inactive)
C=C[C@H](C)[C@H](OC(=O)Nc1ccc(SC)cc1)c1ccc(O)c2ccccc12,0.273 (inactive),0.151,-0.243,-5.27 (inactive),-0.08 (inactive),-0.437 (inactive)
COCCOC(=O)N1C(=O)[C@@]2(c3cc(C#Cc4ccc(OC)cc4)ccc31)[C@H](c1ccc(OCCO)cc1)N1[C@H](c3ccccc3)[C@H](c3ccccc3)OC(=O)[C@H]1[C@@H]2C(N)=O,1.12 (inactive),0.758,-1.97,-0.245 (inactive),0.105 (inactive),0.247 (inactive)
COCC(=C=CC[C@@H](O)c1ccccc1OCCO)C[C@@H](O)COCc1ccccc1,-0.581 (inactive),0.262,-2.84,-4.38 (inactive),-1.14 (inactive),-0.978 (inactive)
CC(C)C[C@@H]1NC(=O)[C@@H]2C[C@H](C(=O)NCc3ccc(F)cc3)[C@H](c3ccc(O)cc3)N2C1=O,0.8 (inactive),0.655,-0.395,-1.41 (inactive),0.13 (inactive),0.0555 (inactive)
CN1C(=O)C2C=CC(C(O)COCc3ccccc3)N(Nc3ccccc3)C2C1=O (stereo not drawn),-0.184 (inactive),0.311,0.872,-2.91 (inactive),0.466 (inactive),0.764 (inactive)
CCCCC(O)C1C=CC2C(=O)N(Cc3ccccc3)C(=O)C2N1n1cnnc1 (stereo not drawn),0.506 (inactive),0.856,-1.33,-1.62 (inactive),0.737 (inactive),0.0163 (inactive)
